According to PubChem BioAssay:
For some assays here: Measured potencies and affinities stand elsewhere. Active and inactive are the calls of the source. No rule for the calls is given here.

The compounds below were run against Plasmodium falciparum protein kinase 6 (PK6, PF3D7_1337100) (UniProt Q8IDW1) (assay: PfPK6 kinase inhibitors, biochemical, TCAMS library (AID 1159586)). Details: recombinant PfPK6, Kinase-Glo ATP depletion luminescence.
Chain of Plasmodium falciparum protein kinase 6 (PK6, PF3D7_1337100) (Q8IDW1 1-305): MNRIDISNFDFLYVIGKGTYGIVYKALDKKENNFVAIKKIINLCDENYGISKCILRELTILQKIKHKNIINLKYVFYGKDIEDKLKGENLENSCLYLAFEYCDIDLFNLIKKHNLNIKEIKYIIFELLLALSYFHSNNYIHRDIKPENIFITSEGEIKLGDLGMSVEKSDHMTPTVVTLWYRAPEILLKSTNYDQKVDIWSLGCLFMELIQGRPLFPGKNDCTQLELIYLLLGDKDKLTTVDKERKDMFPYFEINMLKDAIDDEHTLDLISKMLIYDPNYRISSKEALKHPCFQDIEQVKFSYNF

outcome, inactive:
Cc1cc(C(=O)N[C@H]2CCN(Cc3ccc(OCCCN(C)C)cc3)C2)ccc1Br
Cc1cc(=O)[nH]c(-n2nc(C)cc2NC(=O)C(c2ccccc2)c2ccccc2)n1
N#Cc1ccc(CN2CCCN(Cc3cccc(NC(=O)c4ccc(Cl)c(Cl)c4)c3)CC2)cc1
O=C(Nc1ccncc1)c1cc(C(=O)Nc2ccncc2)cc([N+](=O)[O-])c1
Cc1cccc(NC(=O)NCc2ccccc2)n1
Cc1ccc2c(Cl)c(C(=O)N3CCCc4ccccc43)sc2c1
CS(=O)(=O)Nc1ccc2[nH]cc(C3CCN(CC(O)C4CCN(C(=O)/C=C/c5ccc(Cl)c(Cl)c5)CC4)CC3)c2c1 (stereo not given)
N#Cc1ccc(OCCN(Cc2ccccc2C(F)(F)F)c2ccc(C#N)c(C(F)(F)F)c2)cc1
Cc1cc(=O)c(-c2ccc(Oc3cccc(Cl)c3)cc2)c(C)[nH]1
COc1cc2nc(N3CCC(CNC(=O)c4ccc(-c5ccc(C(=O)N(C)C)cc5O)cc4)CC3)nc(N)c2cc1OC
CCN(CC)CCN(Cc1ccc(-c2ccc(C(F)(F)F)cc2)cc1)C(=O)Cn1c(CCc2cccc(F)c2F)nc(=O)c2sccc21
Cc1[nH]c(C)c(-c2ccc(-c3cccc(C(F)(F)F)c3)nc2)c(=O)c1Br
Cc1ccc(C(=O)Nc2ccc(Nc3ccnc4cc(-c5ccccn5)ccc34)cc2O)cc1
COC(=O)c1cccc(CNCc2cccc(-c3cccc(-c4nc5c(C)cccc5[nH]4)c3)c2)c1
O=C(NCCN1CCCC1)c1cccc(-c2ccc(-c3nc4ccc(F)cc4[nH]3)s2)c1
COC(=O)C(Cc1ccccc1)NC(=O)NC1CCN(c2ccnc(Nc3ccc(F)cc3)n2)C1 (stereo not given)
O=C(CSc1n[nH]c(-c2ccccc2Br)n1)c1c[nH]c2ccccc12
CN(C)CCN(C)Cc1ccc(-c2ccc(NC(=O)c3cccc(Cl)c3)cc2)cc1
COc1ccc(CCn2c(=N)c(C(=O)NCc3ccccc3)cc3c(=O)n4ccccc4nc32)cc1
CCOc1ccccc1NC(=O)Nc1ccc2c(c1)CCN(C1CCC1)CC2
O=C(Nc1cccc(C(F)(F)F)c1)c1cccc2[nH]c(C(F)(F)F)nc12
Cc1cc(C)c(O)c(-c2cc(C(=O)Nc3ccc(S(=O)(=O)N4CC(C)OC(C)C4)cc3)[nH]n2)c1 (stereo not given)
CCNc1cc(C)nc(Nc2ccc(NC(=O)c3cccs3)cc2)n1
CCOc1c(CNCCCNc2cc(=O)c3ccccc3[nH]2)cc(I)cc1OC
O=C(NCCN1CCCCC1)N1CCCN(c2ncnc3cc(-c4ccccc4)sc23)CC1
NC1CCN(Cc2ccc(-c3cccc(-c4nc5ccc(F)cc5[nH]4)c3)cc2)C1 (stereo not given)
Cc1cccc2[nH]c(-c3ccc(-c4ccc(CNCc5ccccc5)cc4)s3)nc12
COc1ccc2nc(/C=C/c3cccc4ccc(C)nc34)[nH]c2c1
CCOC(=O)c1c(C)n(-c2ccccc2)c2ccc(OC(=O)COc3ccc(Cl)cc3Cl)cc12
CCOc1ccc2c(NN=Cc3ccc(F)cc3)cc(C)nc2c1
CCCCCC(C)N=C(Nc1ccc(C#N)cc1O)Nc1ccccc1Br (stereo not given)
O=C(CCc1cccnc1)Nc1ccc(-c2cccc(-c3nc4ccc(F)cc4[nH]3)c2)cc1
COc1ccc2nccc(N3CCC(CCNCc4cc5c(cn4)OCCO5)CC3)c2c1
Cc1cccc2[nH]c(-c3ccc(-c4cccc(CN5CCC(CCN6CCCCC6)CC5)c4)s3)nc12
Cc1ccc(CN2CCN(c3cc4c(cc3Cl)CCN4C(=O)Cc3ccc(Cl)c(NC(=O)Nc4cccc(C#N)c4)c3)CC2)cc1
O=C(NC1CCCc2ccccc21)C1CCCN(C(=O)c2ccc(O)c(-c3ccc(Cl)c(Cl)c3)c2)C1 (stereo not given)
Nc1nc2ncn(COC(COCc3ccccc3)COCc3ccccc3)c2c(=O)[nH]1 (tested in a mixture with another compound)
CN1CCN(c2ccc(Nc3nc(N)c4ccn(C5CCC5)c4n3)cc2)CC1
CCCCCN1CCCC(CNS(=O)(=O)c2ccc(C(=O)Nc3ccc(C(F)(F)F)cc3)cc2)C1 (stereo not given)
CC(=O)Nc1ccc(OCCCCN(Cc2ccccc2C(F)(F)F)c2ccc(C(F)(F)F)c(C#N)c2)c(Cl)c1

These compounds were tested against Protein kinase 7 (PK7), Plasmodium falciparum 3D7 (PF3D7_0213400) (UniProt Q7YTF7) (assay: inhibition of Plasmodium PK7 catalytic activity – biochemical, TCAMS antimalarial set, Kinase-Glo luminescence (AID 1159587)). Details: recombinant PfPK7, Kinase-Glo ATP depletion luminescence.
Chain of Protein kinase 7 (PK7), Plasmodium falciparum 3D7 (PF3D7_0213400) (Q7YTF7 1-343): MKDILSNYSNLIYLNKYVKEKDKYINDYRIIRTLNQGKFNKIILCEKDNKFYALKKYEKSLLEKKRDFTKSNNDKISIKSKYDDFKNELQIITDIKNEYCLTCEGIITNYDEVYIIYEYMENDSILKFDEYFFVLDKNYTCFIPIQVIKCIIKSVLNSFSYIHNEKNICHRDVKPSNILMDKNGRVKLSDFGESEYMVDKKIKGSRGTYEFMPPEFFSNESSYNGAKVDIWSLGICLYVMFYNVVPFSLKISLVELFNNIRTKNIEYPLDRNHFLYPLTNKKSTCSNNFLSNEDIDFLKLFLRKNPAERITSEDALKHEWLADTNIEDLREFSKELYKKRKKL

outcome, inactive:
Cc1cc(C(=O)N[C@H]2CCN(Cc3ccc(OCCCN(C)C)cc3)C2)ccc1Br
Cc1cc(=O)[nH]c(-n2nc(C)cc2NC(=O)C(c2ccccc2)c2ccccc2)n1
N#Cc1ccc(CN2CCCN(Cc3cccc(NC(=O)c4ccc(Cl)c(Cl)c4)c3)CC2)cc1
O=C(Nc1ccncc1)c1cc(C(=O)Nc2ccncc2)cc([N+](=O)[O-])c1
Cc1cccc(NC(=O)NCc2ccccc2)n1
Cc1ccc2c(Cl)c(C(=O)N3CCCc4ccccc43)sc2c1
CS(=O)(=O)Nc1ccc2[nH]cc(C3CCN(CC(O)C4CCN(C(=O)/C=C/c5ccc(Cl)c(Cl)c5)CC4)CC3)c2c1 (stereo not given)
N#Cc1ccc(OCCN(Cc2ccccc2C(F)(F)F)c2ccc(C#N)c(C(F)(F)F)c2)cc1
Cc1cc(=O)c(-c2ccc(Oc3cccc(Cl)c3)cc2)c(C)[nH]1
COc1cc2nc(N3CCC(CNC(=O)c4ccc(-c5ccc(C(=O)N(C)C)cc5O)cc4)CC3)nc(N)c2cc1OC
CCN(CC)CCN(Cc1ccc(-c2ccc(C(F)(F)F)cc2)cc1)C(=O)Cn1c(CCc2cccc(F)c2F)nc(=O)c2sccc21
Cc1[nH]c(C)c(-c2ccc(-c3cccc(C(F)(F)F)c3)nc2)c(=O)c1Br
Cc1ccc(C(=O)Nc2ccc(Nc3ccnc4cc(-c5ccccn5)ccc34)cc2O)cc1
COC(=O)c1cccc(CNCc2cccc(-c3cccc(-c4nc5c(C)cccc5[nH]4)c3)c2)c1
O=C(NCCN1CCCC1)c1cccc(-c2ccc(-c3nc4ccc(F)cc4[nH]3)s2)c1
COC(=O)C(Cc1ccccc1)NC(=O)NC1CCN(c2ccnc(Nc3ccc(F)cc3)n2)C1 (stereo not given)
O=C(CSc1n[nH]c(-c2ccccc2Br)n1)c1c[nH]c2ccccc12
CN(C)CCN(C)Cc1ccc(-c2ccc(NC(=O)c3cccc(Cl)c3)cc2)cc1
COc1ccc(CCn2c(=N)c(C(=O)NCc3ccccc3)cc3c(=O)n4ccccc4nc32)cc1
CCOc1ccccc1NC(=O)Nc1ccc2c(c1)CCN(C1CCC1)CC2
O=C(Nc1cccc(C(F)(F)F)c1)c1cccc2[nH]c(C(F)(F)F)nc12
Cc1cc(C)c(O)c(-c2cc(C(=O)Nc3ccc(S(=O)(=O)N4CC(C)OC(C)C4)cc3)[nH]n2)c1 (stereo not given)
CCNc1cc(C)nc(Nc2ccc(NC(=O)c3cccs3)cc2)n1
CCOc1c(CNCCCNc2cc(=O)c3ccccc3[nH]2)cc(I)cc1OC
O=C(NCCN1CCCCC1)N1CCCN(c2ncnc3cc(-c4ccccc4)sc23)CC1
NC1CCN(Cc2ccc(-c3cccc(-c4nc5ccc(F)cc5[nH]4)c3)cc2)C1 (stereo not given)
Cc1cccc2[nH]c(-c3ccc(-c4ccc(CNCc5ccccc5)cc4)s3)nc12
COc1ccc2nc(/C=C/c3cccc4ccc(C)nc34)[nH]c2c1
CCOC(=O)c1c(C)n(-c2ccccc2)c2ccc(OC(=O)COc3ccc(Cl)cc3Cl)cc12
CCOc1ccc2c(NN=Cc3ccc(F)cc3)cc(C)nc2c1
CCCCCC(C)N=C(Nc1ccc(C#N)cc1O)Nc1ccccc1Br (stereo not given)
O=C(CCc1cccnc1)Nc1ccc(-c2cccc(-c3nc4ccc(F)cc4[nH]3)c2)cc1
COc1ccc2nccc(N3CCC(CCNCc4cc5c(cn4)OCCO5)CC3)c2c1
Cc1cccc2[nH]c(-c3ccc(-c4cccc(CN5CCC(CCN6CCCCC6)CC5)c4)s3)nc12
Cc1ccc(CN2CCN(c3cc4c(cc3Cl)CCN4C(=O)Cc3ccc(Cl)c(NC(=O)Nc4cccc(C#N)c4)c3)CC2)cc1
O=C(NC1CCCc2ccccc21)C1CCCN(C(=O)c2ccc(O)c(-c3ccc(Cl)c(Cl)c3)c2)C1 (stereo not given)
Nc1nc2ncn(COC(COCc3ccccc3)COCc3ccccc3)c2c(=O)[nH]1 (tested in a mixture with another compound)
CN1CCN(c2ccc(Nc3nc(N)c4ccn(C5CCC5)c4n3)cc2)CC1
CCCCCN1CCCC(CNS(=O)(=O)c2ccc(C(=O)Nc3ccc(C(F)(F)F)cc3)cc2)C1 (stereo not given)
CC(=O)Nc1ccc(OCCCCN(Cc2ccccc2C(F)(F)F)c2ccc(C(F)(F)F)c(C#N)c2)c(Cl)c1
